High-throughput results: PubChem BioAssay, National Center for Advancing Translational Sciences (NCATS)
ELG1 repair inh: ELG1-dependent DNA repair inhibition; HEK293T ELG1-luciferase reporter, luminescence, 16 h; DNA damage induced by 5-fluorouridine; Potency, µM (doses to about 46.1 µM), without a hit: top-dose activity change, negative = inhibition, usual class: inhibitors; 330,000 tested, 2.3% active; AID 504467; also: nearly all actives have a fitted effect of over 55% in size
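Overnight (16 hr) co-exposure of 2,000 cells/well to 5-fluorouridine and compound at 37 °C preceded detection. Luciferase was quantified via ONE-Glo luminescence; loss of signal denotes inhibition.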
ALOX12 inh: ALOX12 (human) lipoxygenase inhibition. P18054. purified 12hLO, xylenol orange hydroperoxide absorbance. Potency, µM (highest dose often 108 µM), without a hit: at the top dose activity change, negative = inhibition, usual class: inhibitors. 580,000 tested, 1.1% active
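Hydroperoxide product was detected by ferrous iron/xylenol orange as the 573 to 405 nm absorbance ratio. Arachidonic acid at 40 uM (final) was turned over for 30 min at room temperature by 150 nM human 12hLO, pH 7.0 Hepes buffer, after 15 min compound preincubation.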
RORg inh: blocks mouse ROR gamma transcriptional activity | P51450 | Drosophila S2 Gal4-RORgamma UAS-luciferase reporter, 20 h | Potency, µM (series often up to 53.6 µM), for the others: at the highest dose activity change, negative = inhibition, actives largely listed as inhibitors | 310,000 tested, 5.4% active | AID 2551; also: nearly all actives have a fitted effect of over 60% in size
Target sequence (P51450 whole entry, looked up, the tested form may be a part): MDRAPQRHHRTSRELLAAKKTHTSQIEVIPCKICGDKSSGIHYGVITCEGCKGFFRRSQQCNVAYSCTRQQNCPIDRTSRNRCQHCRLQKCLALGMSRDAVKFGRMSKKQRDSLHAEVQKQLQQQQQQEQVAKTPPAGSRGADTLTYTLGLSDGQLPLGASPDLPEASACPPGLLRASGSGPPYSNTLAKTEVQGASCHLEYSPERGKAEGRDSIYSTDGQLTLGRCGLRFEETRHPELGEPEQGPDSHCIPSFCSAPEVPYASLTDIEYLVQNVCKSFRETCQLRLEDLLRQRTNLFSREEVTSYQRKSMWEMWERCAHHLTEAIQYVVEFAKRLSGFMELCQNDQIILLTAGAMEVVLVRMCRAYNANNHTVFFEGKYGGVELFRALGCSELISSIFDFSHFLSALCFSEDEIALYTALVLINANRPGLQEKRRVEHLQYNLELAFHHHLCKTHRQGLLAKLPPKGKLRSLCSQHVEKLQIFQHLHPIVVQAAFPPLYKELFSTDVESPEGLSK
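Luminescence from a UAS-regulated Photinus luciferase reporter in stably transfected Drosophila Schneider cells is measured; decreased signal marks ROR gamma inhibition. Fusion expression is induced by 700 uM copper sulfate for 20 hr.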
DT40 TDP1 CPT: DT40-hTDP1 cell growth loss with CPT | chicken DT40 Tdp1-/-;hTDP1 cells + 20 nM CPT, ATP luminescence, 48 h | Potency, µM (series often up to 46.2 µM), for the others: at the highest dose activity change, negative = growth inhibition, actives largely listed as inhibitors | 420,000 tested, 12% active; also: nearly all actives have a fitted effect of over 55% in size
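Cell growth measured by CellTiter-Glo luminescence after a minimum 48 h, 37 C compound exposure with 20 nM CPT in Tdp1-knockout DT40 cells stably expressing hTDP1, seeded 400/well; qHTS titration format.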
Gal4-VP16 FLuc: counter-screen for ROR gamma inhibitors: Gal4-VP16 reporter. Drosophila S2 Gal4-VP16 UAS-luciferase, luminescence, 20 h. Potency, µM (top dose mostly 53.6 µM), inactives show at the highest dose activity, negative = inhibition, actives largely listed as inhibitors. 310,000 tested, 3.5% active. AID 2546;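 also: Gal4-VP16 expression switched on by copper sulfate through the metallothionein promoter; nearly all actives have a fitted effect of over 50% in size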
DT40 TDP1 no CPT: qHTS for Inhibitors of human tyrosyl-DNA phosphodiesterase 1 (TDP1): qHTS in cells in absence of CPT; Potency, µM (series often up to 46.2 µM), without a hit: at the top dose activity change, negative = growth inhibition, usual class: inhibitors; 420,000 tested, 15% active; DT40 Tdp1-/- hTDP1 cells, no CPT, ATP luminescence, 48 h; also: nearly all actives have a fitted effect of over 55% in size
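Luminescent ATP content (CellTiter-Glo) served as the growth readout. Knockout chicken DT40 cells expressing human TDP1 were exposed to compounds without camptothecin for a minimum 48 hr at 37 °C.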
The depositor's hits bear a star; ? = inconclusive; / = no result given; [ ] = dose if it differs, or a comment. Sampled rows, rich in hits. Any-hit rate of the full collection: about 15%. Calls follow the shape of the dose curve; as a rule, active = well fitted curve in the direction sought with a large enough effect; inconclusive = small, poorly fitted or top-dose-only effect, or another doubt; inactive = no such curve, though single readings can be large; an effect the other way counts as inactive or inconclusive. % is scaled to controls: 0 for no effect and ±100 for the full control effect; potency is read from the fitted curve at half-maximal effect.

SMILES	ELG1 repair inh	ALOX12 inh	RORg inh	DT40 TDP1 CPT	Gal4-VP16 FLuc	DT40 TDP1 no CPT
COc1ccc(OCC(=O)Nc2ccc(C)cc2)cc1	15.6%	0.0%	-0.8%	4.4%	8.5%	-20.0%
CCN(CC)c1ccc(/C=C/c2nccc3ccccc23)cc1	/	/	/	?	/	12.6µM*
COc1ccc(N2CCN(C(=O)CCCCn3c(=O)[nH]c4ccsc4c3=O)CC2)cc1	-12.5%	-1.4%	6.5%	?	-6.4%	25.9µM*
N#Cc1cccc(NC(=O)c2nc(-c3ccccc3)n(-c3ccccc3)n2)c1	?	0.0%[57.4 µM]	46.4%	?	-4.4%	18.4µM*
NNc1ccc(S(=O)(=O)c2ccc(NN)cc2)cc1	/	452.9%	/	/	/	/
Cc1ccc(-n2nc3c(N4CCCC(C(=O)NCc5ccc(Cl)cc5)C4)nnc(C)c3c2C)cc1 (centres undefined)	/	3.7%	/	9.2µM*	/	18.4µM*
CCOC(=O)C(NC(=O)c1ccc(OC)cc1)(Nc1ccccc1F)C(F)(F)F (centres undefined)	/	39.0%	/	/	/	/
N#Cc1nc(-c2ccco2)oc1N1CCN(CC(=O)Nc2ccccc2-c2ccccc2)CC1	/	-3.5%	/	/	/	/
O=C(NCCc1cnc[nH]1)C1CCN(C2CCCCC2)CC1	/	102.8%	/	/	/	/
CCc1nc2ccc(C(=O)NCc3cccs3)cn2c1N(C)Cc1nccs1	/	9.0%	/	?	/	20.6µM*
CC1(C)CC(NC(=O)c2nc(-c3ccc4[nH]ccc4c3)no2)CC(C)(C)N1	/	3.4%	/	/	/	/
Cc1nccc(-c2cccc(NC(=O)c3nccnc3N)c2)n1	/	-24.0%	/	/	/	/
CN(c1ccc(C(=O)Nc2ccc(Cl)cn2)cc1)S(=O)(=O)c1ccccc1	?	2.8%	-30.2%	?	?	20.6µM*
CCCn1c(NCCN(CC)CC)nc2c1c(=O)[nH]c(=O)n2C	/	-8.6%	/	/	/	/
CCCCN(C)CCn1c(=S)[nH]c2cc(OCC)c(OCC)cc2c1=O	29.5%	-2.0%	11.2µM*	-21.0%	?	-3.9%
COC(=O)C(Cc1ccccc1)NC(=O)c1cccc(S(=O)(=O)N(C)C)c1 (centres undefined)	?	-27.7%	13.1%	-0.6%	-8.6%	-4.6%
[O-][N+](=Cc1ccccc1)c1ccc(Cl)cc1	/	3.1%	/	6.51µM*	/	20.6µM*
N#CCCN(C(=O)CSc1ncccn1)c1ccc2c(c1)OCCO2	0.6%	-9.7%	/	-15.1%	/	5.1%
CCOC(=O)C1=C(c2ccccc2)N=c2sc(=Cc3cc(OC)c(OC)c(OC)c3)c(=O)n2C1c1cccs1 (centres undefined)	/	-15.0%	/	8.2µM*	/	13µM*
CCOc1ccccc1C(=O)N[C@H](C(=O)Nc1nc2c(s1)CCCC2)C(C)C	?	-4.6%	29.9%	16.4µM*	23.5%	18.4µM*
CCOc1cccc(C(=O)NC(=S)NCc2cccnc2)c1	-14.7%	2.9%	?	-10.5%	?	?
CC(C)Sc1nc(N2CCCCC2)c2c(c1C#N)CCCC2	/	29.0%	/	/	/	/
COc1ccccc1NC(=O)CCC(=O)O	4.9%	-3.7%	-12.5%	-1.7%	6.3%	1.2%
CN(c1ccccc1)S(=O)(=O)c1ccc(NC(=O)CC(=O)c2ccccc2)cc1	/	4.6%	/	?	/	18.4µM*
O=C(Nc1cccc(-c2nnc(-c3ccco3)o2)c1)C(c1ccccc1)c1ccccc1	13µM*	10.2%	13.8%	?	-13.6%	16.4µM*
